Hit rate of the full screen: of about 5,500 compounds, about 2,000 (36%) were called active. Another 18% or so got no clear call; they are omitted. Cut-off read from the data, not from the text of the source: active = normalized growth mostly below about 0.91 (no sharp cut-off); inconclusive = no clear call, values can overlap the other calls; inactive = mostly above about 0.92. The list shows a part of the results.
Test: chemical genetic growth profiling, strain panel (AID 1159580);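 note: tested at 20 µM; growth read once vehicle control cultures reached saturation at 30 °C; 1 = growth at the plate median or of vehicle wells; lower values mean less growth of the strain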
Details: S. cerevisiae deletion strains, growth OD
[1] = locus YDR150W, strain NUM1, active compounds read low
[2] = locus YMR307W, strain GAS1, active compounds read low
[3] = locus YPL055C, strain LGE1, active compounds read low

Measured: normalized growth

C[C@]12C=CC(=O)C=C1CC[C@H]1[C@@H]3C[C@@H](O)[C@](O)(C(=O)CO)[C@@]3(C)C[C@H](O)[C@@]12F
inactive: locus YAL040C, strain CLN3, active compounds read low 1.02 | locus YCL061C, strain MRC1 (second series), active compounds read low 1.01 | [1] 1 | locus YDR363W, strain ESC2, active compounds read low 1.05 | locus YER002W, strain NOP16, active compounds read low 1.01 | locus YGR078C, strain PAC10, active compounds read low 1 | [2] 1.02 | locus YNL128W, strain TEP1, active compounds read low 1.01 | locus YNL153C, strain GIM3, active compounds read low 1 | locus YNL175C, strain NOP13, active compounds read low 1 | locus YNL197C, strain WHI3, active compounds read low 0.987 | locus YNL224C, strain SQS1, active compounds read low 1.01 | locus YOR083W, strain WHI5 (second series), active compounds read low 1.01 | [3] 1.03

CSCCC(NC=O)C(=O)NC(CC(C)C)C(=O)NC(Cc1ccccc1)C(=O)O (centres undefined)
inactive: locus YAL013W, strain DEP1, active compounds read low 1.01 | locus YAL021C, strain ccr4, active compounds read low 1.01 | locus YAL026C, strain drs2, active compounds read low 1 | locus YAL030W, strain snc1, active compounds read low 1 | locus YBL061C, strain skt5, active compounds read low 1 | locus YBR009C, strain hhf1, active compounds read low 1 | locus YBR021W, strain FUR4, active compounds read low 0.998 | locus YBR023C, strain chs3, active compounds read low 1 | locus YBR171W, strain sec66, active compounds read low 0.998 | locus YBR229C, strain ROT2, active compounds read low 1 | locus YBR231C, strain swc5, active compounds read low 0.997 | locus YBR279W, strain paf1, active compounds read low 1.01 | locus YCL011C, strain gbp2, active compounds read low 1 | locus YCL016C, strain dcc1, active compounds read low 1 | locus YCL029C, strain bik1, active compounds read low 0.983 | locus YCL061C, strain MRC1, active compounds read low 1.01 | locus YCL069W, strain vba3, active compounds read low 1.01 | locus YCR088W, strain abp1, active compounds read low 0.999 | locus YDL005C, strain med2, active compounds read low 0.988 | locus YDL035C, strain GPR1, active compounds read low 0.999 | locus YDL040C, strain nat1, active compounds read low 1 | locus YDL074C, strain BRE1, active compounds read low 1.03 | locus YDL101C, strain DUN1, active compounds read low 1.02 | locus YDL134C, strain PPH21, active compounds read low 0.996 | locus YDL185W, strain tfp1, active compounds read low 0.994 | locus YDL192W, strain arf1, active compounds read low 0.994 | locus YDR001C, strain nth1, active compounds read low 1 | locus YDR069C, strain doa4, active compounds read low 1 | locus YDR101C, strain arx1, active compounds read low 1 | locus YDR137W, strain rgp1, active compounds read low 1.01 | [1] 1.01 | locus YDR159W, strain sac3, active compounds read low 1 | locus YDR162C, strain NBP2, active compounds read low 1 | locus YDR195W, strain ref2 0.97 | locus YDR297W, strain sur2, active compounds read low 0.99 | locus YDR318W, strain mcm21, active compounds read low 1.01 | locus YDR334W, strain swr1, active compounds read low 1.01 | locus YDR335W, strain msn5, active compounds read low 1 | locus YDR388W, active compounds read low 1 | locus YDR392W, strain spt3, active compounds read low 1.01 | locus YDR502C, strain sam2, active compounds read low 1 | locus YEL003W, strain gim4, active compounds read low 1 | locus YEL037C, strain rad23, active compounds read low 1.01 | locus YEL061C, strain CIN8 (second series), active compounds read low 1.02 | locus YEL061C, strain CIN8, active compounds read low 1.01 | locus YER015W, strain faa2, active compounds read low 1 | locus YER016W, strain bim1, active compounds read low 1 | locus YER110C, active compounds read low 1.01 | locus YER111C, strain swi4, active compounds read low 1 | locus YER155C, strain BEM2 (second series), active compounds read low 0.995 | locus YER155C, strain BEM2, active compounds read low 1.01 | locus YER167W, strain BCK2, active compounds read low 0.995 | locus YFR010W, strain ubp6, active compounds read low 1 | locus YGL078C, strain dbp3, active compounds read low 0.99 | locus YGL086W, strain mad1, active compounds read low 1 | locus YGL167C, strain pmr1, active compounds read low 1 | locus YGL173C, strain kem1, active compounds read low 1.01 | locus YGL227W, strain vid30, active compounds read low 0.992 | locus YGL240W, strain doc1, active compounds read low 1 | locus YGL248W, strain PDE1, active compounds read low 1.01 | locus YGL253W, strain hxk2, active compounds read low 0.995 | locus YGR135W, strain pre9, active compounds read low 1 | locus YGR252W, strain gcn5, active compounds read low 1.01 | locus YHR013C, strain ard1, active compounds read low 1 | locus YHR027C, strain rpn1, active compounds read low 0.986 | locus YHR030C, strain SLT2, active compounds read low 0.998 | locus YHR079C, strain IRE1 (second series), active compounds read low 1 | locus YHR094C, strain hxt1, active compounds read low 1 | locus YHR129C, strain ARP1, active compounds read low 1.01 | locus YHR142W, strain chs7, active compounds read low 1.01 | locus YHR200W, strain rpn10, active compounds read low 0.98 | locus YIL066C, strain RNR3, active compounds read low 0.996 | locus YIL073C, strain SPO22, active compounds read low 1.01 | locus YIL125W, strain kgd1, active compounds read low 0.998 | locus YIR030C, strain dcg1, active compounds read low 0.99 | locus YJL092W, strain hpr5, active compounds read low 0.993 | locus YJL095W, strain BCK1 (second series), active compounds read low 1 | locus YJL095W, strain BCK1, active compounds read low 1.03 | locus YJL115W, strain asf1, active compounds read low 1.01 | locus YJL129C, strain trk1, active compounds read low 1 | locus YJL134W, strain LCB3, active compounds read low 1 | locus YJL154C, strain vps35, active compounds read low 1 | locus YJL164C, strain tpk1, active compounds read low 1.01 | locus YJL166W, strain qcr8, active compounds read low 1.03 | locus YJL168C, strain set2, active compounds read low 1.01 | locus YJL187C, strain SWE1 (second series), active compounds read low 1.04 | locus YJL187C, strain SWE1, active compounds read low 0.999 | locus YJR043C, strain POL32, active compounds read low 0.992 | locus YJR075W, strain HOC1, active compounds read low 1.02 | locus YKL009W, strain mrt4, active compounds read low 1.01 | locus YKL068W, active compounds read low 0.996 | locus YKL085W, strain MDH1 (second series), active compounds read low 0.995 | locus YKL085W, strain MDH1, active compounds read low 0.995 | locus YKL160W, strain elf1, active compounds read low 1.01 | locus YKL190W, strain CNB1, active compounds read low 1.01 | locus YKR001C, strain vps1, active compounds read low 0.992 | locus YKR026C, strain gcn3, active compounds read low 0.994 | locus YKR091W, strain srl3, active compounds read low 1.01 | locus YLL001W, strain dnm1, active compounds read low 1 | locus YLL026W, active compounds read low 0.996 | locus YLL041C, strain sdh2, active compounds read low 1.01 | locus YLR027C, strain aat2, active compounds read low 0.988 | locus YLR039C, strain RIC1, active compounds read low 1 | locus YLR058C, strain SHM2, active compounds read low 1.02 | locus YLR102C, strain apc9, active compounds read low 1 | locus YLR221C, strain rsa3, active compounds read low 0.998 | locus YLR258W, strain gsy2, active compounds read low 1.02 | locus YLR262C, strain YPT6 (second series), active compounds read low 1.02 | locus YLR262C, strain YPT6, active compounds read low 1.05 | locus YLR268W, strain sec22, active compounds read low 1 | locus YLR320W, strain mms22, active compounds read low 0.998 | locus YLR330W, strain CHS5, active compounds read low 1.01 | locus YLR342W, strain FKS1 (second series), active compounds read low 1.01 | locus YLR342W, strain FKS1, active compounds read low 1 | locus YLR357W, strain rsc2, active compounds read low 0.971 | locus YLR370C, strain arc18, active compounds read low 1 | locus YLR371W, strain rom2, active compounds read low 1.01 | locus YLR384C, strain iki3, active compounds read low 1 | locus YLR418C, strain cdc73, active compounds read low 0.998 | locus YML016C, strain PPZ1, active compounds read low 1 | locus YML032C, strain rad52, active compounds read low 0.998 | locus YML120C, strain ndi1, active compounds read low 1.01 | locus YML124C, strain tub3, active compounds read low 1 | locus YMR058W, strain fet3, active compounds read low 1 | locus YMR078C, strain ctf18, active compounds read low 1 | locus YMR125W, strain sto1, active compounds read low 0.993 | locus YMR129W, active compounds read low 1 | locus YMR205C, strain PFK2, active compounds read low 1 | locus YMR223W, strain ubp8, active compounds read low 1 | locus YMR231W, strain pep5, active compounds read low 0.977 | [2] 1.05 | locus YNL067W, strain RPL9B, active compounds read low 1.03 | locus YNL071W, strain lat1, active compounds read low 1 | locus YNL209W, strain ssb2, active compounds read low 1.01 | locus YNL233W, strain BNI4, active compounds read low 1.02 | locus YNL248C, strain rpa49, active compounds read low 1 | locus YNL250W, strain rad50, active compounds read low 1.01 | locus YNL271C, strain bni1, active compounds read low 0.996 | locus YNL298W, strain CLA4, active compounds read low 1 | locus YNL307C, strain MCK1, active compounds read low 1 | locus YNL322C, strain KRE1 (second series), active compounds read low 0.996 | locus YNR049C, strain mso1, active compounds read low 0.998 | locus YNR052C, strain pop2, active compounds read low 1 | locus YOL006C, strain TOP1, active compounds read low 1.06 | locus YOL012C, strain htz1 0.872 | locus YOL147C, strain pex11, active compounds read low 1 | locus YOR001W, strain rrp6, active compounds read low 1.01 | locus YOR061W, strain CKA2, active compounds read low 0.997 | locus YOR069W, strain VPS5, active compounds read low 1 | locus YOR070C, strain gyp1, active compounds read low 1.02 | locus YOR080W, strain dia2, active compounds read low 0.99 | locus YOR083W, strain WHI5, active compounds read low 1 | locus YOR106W, strain vam3, active compounds read low 1.01 | locus YOR136W, strain idh2, active compounds read low 1.01 | locus YOR144C, strain elg1, active compounds read low 0.987 | locus YOR184W, strain ser1, active compounds read low 0.986 | locus YOR265W, strain rbl2, active compounds read low 1.01 | locus YOR270C, strain vph1, active compounds read low 1.03 | locus YOR290C, strain snf2, active compounds read low 1.01 | locus YOR316C, strain cot1, active compounds read low 1 | locus YPL051W, strain arl3, active compounds read low 0.996 | [3] 1.01 | locus YPL078C, strain atp4, active compounds read low 1 | locus YPL106C, strain sse1, active compounds read low 0.99 | locus YPL240C, strain hsp82, active compounds read low 0.999 | locus YPR119W, strain clb2, active compounds read low 1 | locus YPR141C, strain kar3, active compounds read low 0.985 | locus YPR163C, strain tif3, active compounds read low 1 | locus YPR167C, strain met16, active compounds read low 0.994 | strain wtn01, active compounds read low 0.986
